Screens deposited in PubChem BioAssay by several laboratories.
Shown are actives, neighbours in structure and some others; about 3.7% of the full set was active somewhere.
MazF activator – increases E. coli MazEF RNase cleavage of RNA; P0AE70; FAM/BHQ RNA-DNA oligo cleavage fluorescence, 5 h; activation, % at 20 µM; hit rate 0.32% among 350,000; AID 504720; in the data active means activation above about 50%
BoNT A protease – blocks Botulinum neurotoxin A light chain protease; multiplex microsphere protease substrate cleavage, flow cytometry; inhibition, % at 10 µM; hit rate 0.17% among 360,000; further: plate controls were buffer without enzyme for full effect and enzyme alone for no effect
Anthrax LF prot – blocks Bacillus anthracis lethal factor protease | multiplex microsphere protease cleavage assay, LF | inhibition, % at 10 µM | P15917 | hit rate 0.12% among 360,000; further: plate controls were buffer without enzyme for full effect and enzyme alone for no effect
Target sequence (P15917 whole entry, looked up): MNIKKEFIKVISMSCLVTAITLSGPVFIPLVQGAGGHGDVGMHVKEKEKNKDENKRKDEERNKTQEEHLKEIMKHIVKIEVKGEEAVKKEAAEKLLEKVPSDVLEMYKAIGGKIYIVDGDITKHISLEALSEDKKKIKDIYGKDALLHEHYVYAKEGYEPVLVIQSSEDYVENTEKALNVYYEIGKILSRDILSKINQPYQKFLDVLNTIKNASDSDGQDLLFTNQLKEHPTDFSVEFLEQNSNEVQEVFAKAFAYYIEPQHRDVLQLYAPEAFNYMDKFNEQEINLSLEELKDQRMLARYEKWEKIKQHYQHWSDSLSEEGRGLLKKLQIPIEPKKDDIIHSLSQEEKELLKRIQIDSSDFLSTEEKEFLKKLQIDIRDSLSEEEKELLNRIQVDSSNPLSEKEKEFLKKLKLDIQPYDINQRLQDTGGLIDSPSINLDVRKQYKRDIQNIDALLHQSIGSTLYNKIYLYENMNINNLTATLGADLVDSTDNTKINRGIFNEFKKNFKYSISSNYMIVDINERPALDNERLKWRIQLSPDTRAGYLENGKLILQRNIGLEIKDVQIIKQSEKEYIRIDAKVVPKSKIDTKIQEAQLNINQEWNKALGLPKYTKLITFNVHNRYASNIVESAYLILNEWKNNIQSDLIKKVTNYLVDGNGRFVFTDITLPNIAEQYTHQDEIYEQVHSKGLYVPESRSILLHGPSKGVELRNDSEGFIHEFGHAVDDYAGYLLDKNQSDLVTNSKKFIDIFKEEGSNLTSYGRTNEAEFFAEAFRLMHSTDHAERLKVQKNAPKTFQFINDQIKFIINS
BoNT-F LC inh – inhibitors of Botulinum neurotoxin F light chain protease; Multiplex microsphere protease cleavage assay, flow cytometry; inhibition, % at 10 µM; hit rate 0.22% among 360,000; in the data active means inhibition above about 35%, passing the limit was not always enough; inconclusive means no clear call, values can overlap the other calls; further: plate controls were buffer without enzyme for full effect and enzyme alone for no effect
Bead autofluor – compound fluorescence in toxin protease inhibitor counterscreen. compound autofluorescence counterscreen, microsphere flow cytometry; hits give high values. fluorescence intensity (no concentration beside the values). hit rate 3.1% among 360,000. AID 624483; in the data active means fluorescence intensity above about 16000; inconclusive means no clear call, values can overlap the other calls
BoNT-A LC CP2 – inhibitors of botulinum neurotoxin A light chain protease | shares compounds with BoNT A protease | multiplex microsphere protease cleavage assay, flow cytometry | inhibition, % at 10 µM | hit rate 10% among 150; in the data active means inhibition above about 24%
LF protease CP2 – Bacillus anthracis lethal factor protease inhibition; multiplex microsphere protease cleavage assay; hit rate 7% among 150; shares compounds with BoNT A protease; inhibition, % at 10 µM; AID 602327; in the data active means inhibition above about 25%
BoNT-F LC CP2 – blocks botulinum neurotoxin F light chain protease; shares compounds with BoNT A protease; multiplex microsphere protease cleavage assay, flow cytometry; inhibition, % at 10 µM; hit rate 7% among 150; in the data active means inhibition above about 25%
* hit, by the source's call; ? = inconclusive; . = no result shown; + = active, no number. Unless noted, no stated cut-off is given here; in the data, active means inhibition above about 30%; inconclusive means no clear call, values can overlap the other calls; inactive means below that.

SMILES	MazF activator	BoNT A protease	Anthrax LF prot	BoNT-F LC inh	Bead autofluor	BoNT-A LC CP2	LF protease CP2	BoNT-F LC CP2
COc1cc(N)c2ncccc2c1Br	12	1	1	-10	3029	.	.	.
COc1cccc(C(=O)OCC(=O)c2c[nH]c3ccccc23)c1OC	-9	1	3	7	2872	1	-1	-2
O=C(C[n+]1ccc(C(=O)c2ccccc2)cc1)Nc1ccccc1OC(F)F	1	55*	64*	32	2711	2	2	-4
CC(=O)Nc1ccc(CN(C)c2c(C)nc3ccc(C(=O)N4CCN(C(C)=O)CC4)cn23)cc1	.	0	-4	3	3796	.	.	.
Cn1ccc2c(-c3ccc4c(c3)OCCO4)cc3c(c21)C1CCC3C1 (centres undefined)	.	11	-14	-30	3482	5	-5	-24
COc1ccc(CC(=O)OCC(=O)c2c[nH]c3ccccc23)cc1	3	53*	24	-8	9727	14	12	-4
Cc1cc2nc(-c3cccc(Br)c3)c(Cc3ccsc3)n2c(C)c1Br	.	1	-7	-8	4588	4	1	7
CCN(CC)S(=O)(=O)c1cccc(NC(=O)COC(=O)c2cncc(Br)c2)c1	1	23	39*	10	4126	16	18	14
CCN(CC)S(=O)(=O)c1ccc(C(=O)NCc2ccc3c(c2)cc(C)n3C)cc1	-10	81*	-83	-98	1295	3	0	9
CN=c1nc(-c2ccccc2)n(-c2ccccc2)s1	-17	3	0	48*	4486	4	-4	23
CN(Cc1ccccc1)C(=O)c1cccc(NC(=O)Cc2cccc(NC(=O)C3CCN(C(=O)c4ccccc4)CC3)c2)c1	7	0	4	-1	4092	.	.	.
Cc1cccc2c1NC1(CCCC1)CC2C (centres undefined)	-2	7	-6	+	4778	3	-2	+
Cc1cc2nc(-c3cccc(Cl)c3)c(Cc3ccsc3)n2c(C)c1Br	.	3	3	-6	6217	9	-5	2
CCOc1ccc(NC(=S)NCc2ccc3c(c2)OCO3)cc1	-2	-3	6	-24	3391	.	.	.
Cc1ccc(Cc2c(-c3ccc(F)cc3)nc3ccc(Br)cn23)cc1	.	8	19	1	5768	.	.	.
O=C(Nc1ccc2c(c1)OCO2)c1cc(C2CCCCN2C(=O)OCCF)on1 (centres undefined)	.	0	2	-2	3948	.	.	.
CC(C)Nc1nc(NC(C)C)nc(N(C)N)n1	6	-3	-4	-13	4230	.	.	.
Fc1ccc(-c2nc3ccc(Br)cn3c2Cc2ccsc2)cc1	.	32*	25	-3	6185	14	11	0
Cc1cc2nc(-c3ccc(F)cc3)c(Cc3cccc(Cl)c3)n2c(C)c1Br	.	2	-1	-6	4535	3	0	6
CCOc1ccccc1N1CC(C(=O)Nc2cc(S(=O)(=O)N3CCOCC3)ccc2OC(C)C)CC1=O (centres undefined)	2	0	0	0	3363	.	.	.
Cc1cc(C)cc(NC(=O)CSc2nc3nc(C)cc(C)c3c(=O)[nH]2)c1	-4	?	-3	1	?	.	.	.
COc1ccc(Cl)cc1NC(=O)CN(C)C(=O)c1cc(=O)c2ccccc2o1	-25	0	-8	-2	2699	.	.	.
COc1ccc(-c2cc3c(c4c2ccn4C)C2CCC3C2)cc1 (centres undefined)	.	14	-2	-22	3998	2	3	3
COc1cccc(-c2cc3c(c4c2ccn4C)C2CCC3C2)c1 (centres undefined)	.	18	2	-22	4290	10	2	-14
CC(C)(C)C(=O)NN=C1CCC(c2ccccc2)CC1 (centres undefined)	-4	0	1	1	5954	.	.	.
SMILES	MazF activator	BoNT A protease	Anthrax LF prot	BoNT-F LC inh	Bead autofluor	BoNT-A LC CP2	LF protease CP2	BoNT-F LC CP2
CCN(CC)c1ccc2cc(S(=O)(=O)c3ccc(Cl)cc3)c(=O)oc2c1	15	68*	42*	21	3309	26*	25*	15
Cc1cc2ccccc2n1CCNC(=O)c1ccc(Br)o1	-29	66*	-117	-145	1384	21	22	-3
O=C(COc1ccc(S(=O)(=O)N2CCOCC2)cc1)NCCc1ccc(Cl)cc1	-3	2	13	6	3819	.	.	.
Cn1ccc2c(-c3ccc(F)cc3)cc3c(c21)C1CCC3C1 (centres undefined)	.	6	5	-12	5633	4	1	-2
CCOC(=O)N1CCC(NC(=O)c2cc(-c3ccc(OC)cc3)nc3ccccc23)CC1	5	-1	1	-1	5309	.	.	.
CCOC(=O)c1c(C)[nH]c(C(=O)C(C)Cl)c1C (centres undefined)	-2	1	-6	7	4752	.	.	.
Cc1cc(C(F)(F)F)n2nc(C)c(-c3ccc(Cl)cc3)c2n1	-6	0	2	0	2056	.	.	.
CCCOc1ccc(/C=C/C(=O)NC2CCCCC2)cc1	11	0	-8	-16	3629	.	.	.
COc1ccc(Cc2c(-c3ccc(OC)c(OC)c3)nc3cc(C)c(Br)c(C)n23)c(C)c1	.	0	-21	-7	4775	2	-1	4
CCSc1nnc(C(N)Cc2ccccc2)o1 (centres undefined)	-1	0	5	-2	3369	.	.	.
O=C(OCC(=O)c1c[nH]c2ccccc12)c1cccc([N+](=O)[O-])c1	7	33*	39*	-12	5658	14	14	0
COc1ccccc1-c1cc2c(c3c1ccn3C)C1CCC2C1 (centres undefined)	.	12	30*	-10	4225	4	0	-6
COc1ccc(C2=Cc3ccccc3C(CC(=O)C3CC3)N2c2ccc(-c3cc(OC)c(OC)c(OC)c3)cc2)cc1 (centres undefined)	.	6	-7	9	5503	.	.	.
O=C(COC(=O)c1cncc(Br)c1)NC12CC3CC(CC(C3)C1)C2	.	72*	58*	8	4039	29*	30*	3
O=C(NNC(=O)c1cccc2ccccc12)c1cccc(Br)c1	-6	0	-2	-5	3677	.	.	.
Cc1onc(-c2ccccc2Cl)c1C(=O)NCc1ccc2c(c1)cc(C)n2C	3	83*	-75	-87	2004	49*	20	-40
Cc1ccccc1OCC(=O)OCC(=O)c1c[nH]c2ccccc12	9	1	-4	0	8924	3	1	10
OCCCNc1ncnc2c1ncn2[C@H]1CN(Cc2ccc3c(c2)OCO3)C[C@@H](CO)O1	.	0	-1	-2	3696	.	.	.
CC(C)OC(=O)c1cccnc1SCC(=O)N(C)c1ccccc1	-4	-1	3	4	8409	.	.	.
COc1ccccc1N1CCN(c2ccc3c(c2)S(=O)(=O)c2cccc(C(=O)NCc4cccc(F)c4)c2C3=O)CC1	-1	0	-10	-3	3870	2	-2	-4
Nc1nc(COC(=O)c2ccco2)nc(Nc2ccccc2)n1	3	0	8	-6	4251	.	.	.
